Data on 10 molecules can be found in PubChem BioAssay.

Several values for one entry are separate records, joined by “and”; a condition that tells them apart may be missing. Equal values may be shown once. Records with an inconclusive call do not appear. Activity calls are given as the source filed them.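 How the source made its calls, unless noted: active means compounds whose cell count with miR-34 switched on is under 0.7 times the count with it off; inactive means the rest.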

Assay [1] in a line: viability loss with induced miR-34 in A549 – imaging, A549 dox-inducible miR-34, nuclei and caspase counts, primary screen (AID 1347080). The settings on record: A549 miR-34 inducible, Hoechst nuclei count, 48 h.
Assay [2] can be described thus: galactose survival enhancers in mitochondrial complex I cybrids – cell-based, galactose medium, ATP luminescence, primary screen (AID 1645843;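 active means z-score of at least 1.8 in each of two replicates, scored against plate mean and spread of sample wells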;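 further: positive z means more ATP and so rescue of galactose-driven cybrid death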). Conditions: complex I mutant cybrid cells, 72 h, stronger effect = higher value.
Assay [3] is described as follows: compounds altering circadian rhythm period length – cell-based, LOPAC library, luminescence reporter (AID 2774; call rule not given here;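 further: values are relative to mean of DMSO wells on each plate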). Conditions: circadian reporter cells, at 7 µM, actives lie on both sides.
Assay [4] relates to Hepatitis C virus NS3 helicase. Put plainly: blockers of NS3h binding to ssDNA – biochemical, fluorescence polarization, LOPAC1280 library, primary screen (AID 687035; in the data active means inhibition above about 37%). The settings on record: Purified HCV NS3 helicase, Cy5-dT15 ssDNA binding fluorescence polarization; stronger effect = higher value; concentration not given here.
A short description of assay [5]: compounds altering Cy5-DNA-NS3h complex signal – biochemical, LOPAC1280, artefact control for HCV NS3 helicase inhibitor project (AID 687037; call rule not given here). The settings on record: Cy5-DNA-NS3h complex fluorescence interference counterscreen.
Assay [6] has as its target ATP-dependent translocase ABCB1 (Homo sapiens) (UniProt P08183). Description: P-glycoprotein substrate transport blockade – cell-based (AID 377; in the data active means fluorescence slope change above about 50%). Conditions: MDR1-expressing cells, fluorescent substrate accumulation slope; stronger effect = higher value; concentration not given here.
Assay [7] is described as follows: compounds altering viability of human ES cells (AID 493140; call rule not given here;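 further: cells exposed to compounds for four days before counting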). Conditions: human embryonic stem cell survival screen; stronger effect = higher value.
Assay [8] in a line: P. berghei load reduction in hepatocytes – cell-based, HepG2, luciferase luminescence, HepG2 viability, primary screen (AID 624349; in the data active means parasite load remaining mostly below about 12%, no sharp cut-off; inactive means mostly above about 10%;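 further: 100% = mean of DMSO negative control wells on the same plate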). Conditions: P. berghei liver stage in HepG2, luciferase luminescence, concentration not given here; parasite load remaining: stronger effect = lower value; viability: measured here: HepG2 viability without parasites.
The mark [9] stands for this setting: stronger effect = lower value, cell number ratio, induced over uninduced.
Setting [10] is: measured here: relative caspase fold change +Dox/-Dox.
Setting [11] is: measured here: total cells with miR-34 induction, stronger effect = lower value.
The mark [12] stands for this setting: measured here: total cells without miR-34 induction.

Sequence of ATP-dependent translocase ABCB1 (Homo sapiens) (P08183 whole entry, looked up): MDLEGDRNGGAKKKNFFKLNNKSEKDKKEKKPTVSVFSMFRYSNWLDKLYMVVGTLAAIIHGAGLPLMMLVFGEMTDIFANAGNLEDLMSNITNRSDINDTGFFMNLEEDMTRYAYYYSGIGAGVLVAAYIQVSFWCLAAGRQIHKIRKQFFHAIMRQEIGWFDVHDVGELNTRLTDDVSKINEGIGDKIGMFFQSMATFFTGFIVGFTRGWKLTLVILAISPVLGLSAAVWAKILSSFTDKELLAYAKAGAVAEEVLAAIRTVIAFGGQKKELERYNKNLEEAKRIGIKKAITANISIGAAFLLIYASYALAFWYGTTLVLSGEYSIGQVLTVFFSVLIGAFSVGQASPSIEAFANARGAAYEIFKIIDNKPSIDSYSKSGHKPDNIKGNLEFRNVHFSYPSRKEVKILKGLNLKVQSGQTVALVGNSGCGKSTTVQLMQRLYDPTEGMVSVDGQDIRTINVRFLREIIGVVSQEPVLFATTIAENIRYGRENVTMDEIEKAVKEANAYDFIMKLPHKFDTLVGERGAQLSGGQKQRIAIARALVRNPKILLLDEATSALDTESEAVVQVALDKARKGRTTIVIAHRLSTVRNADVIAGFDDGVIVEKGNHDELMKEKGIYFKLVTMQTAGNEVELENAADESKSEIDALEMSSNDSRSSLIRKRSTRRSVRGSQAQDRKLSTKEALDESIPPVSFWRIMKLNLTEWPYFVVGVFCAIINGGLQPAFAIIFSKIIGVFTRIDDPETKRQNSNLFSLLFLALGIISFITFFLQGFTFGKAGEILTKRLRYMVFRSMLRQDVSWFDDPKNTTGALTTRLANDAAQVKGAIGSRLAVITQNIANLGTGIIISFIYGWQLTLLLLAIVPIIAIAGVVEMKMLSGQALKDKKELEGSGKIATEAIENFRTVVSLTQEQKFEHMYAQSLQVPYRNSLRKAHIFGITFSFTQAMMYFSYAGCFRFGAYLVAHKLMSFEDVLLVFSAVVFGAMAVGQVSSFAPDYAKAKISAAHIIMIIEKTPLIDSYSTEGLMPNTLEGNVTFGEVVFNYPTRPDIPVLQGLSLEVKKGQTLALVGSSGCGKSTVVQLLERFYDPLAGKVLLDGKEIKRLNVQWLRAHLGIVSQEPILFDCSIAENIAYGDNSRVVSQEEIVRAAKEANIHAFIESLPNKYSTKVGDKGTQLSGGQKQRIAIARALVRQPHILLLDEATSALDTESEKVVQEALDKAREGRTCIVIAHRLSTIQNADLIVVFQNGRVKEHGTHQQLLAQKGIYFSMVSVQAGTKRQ

As to `CCC(C)C(=O)OC1CCC=C2C=CC(C)C(CCC3CC(O)CC(=O)O3)C21` (stereo not given), the fold change was 0.968 (inactive) in assay [1] (setting [9]) and 0.887 in assay [1] (setting [10]). In addition, the cell count in assay [1] (setting [11]) was determined as 1480; in assay [1] (setting [12]) it was 1530. Besides, the z-score in assay [2] was -0.74 (inactive).

In the case of `COc1cc(CNC(=O)CCCCC=CC(C)C)ccc1O`, the values for the fold change in assay [1] (setting [9]) and in assay [1] (setting [10]) were 0.954 (inactive) and 2.14, respectively. For the same molecule, the cell count was 9660 in assay [1] (setting [11]) and 10100 in assay [1] (setting [12]). Also, the z-score in assay [2] is 0.315 (inactive).

Regarding `O=c1c(OC2OC(CO)C(O)C(O)C2O)c(-c2ccc(O)c(O)c2)oc2cc(O)cc(O)c12` (stereo not given), the fold change in assay [1] (setting [9]) was 0.911 (inactive) and 0.974 (inactive); in assay [1] (setting [10]), 0.962 and 2.15. Also, the cell count in assay [1] (setting [11]) was 4950 and 10100; in assay [1] (setting [12]), 5430 and 10300. The z-score in assay [2] is -1.74 (inactive) and 0.575 (inactive).

With `CN(C)CCC=C1c2ccccc2COc2ccccc21`, the fold change is 0.942 (inactive) in assay [1] (setting [9]) and 2.06 in assay [1] (setting [10]). The results for the cell count in assay [1] (setting [11]) and in assay [1] (setting [12]) were 8300 and 8810, respectively. For the same molecule, the z-score in assay [2] was -0.535 (inactive).

As for `CN1CC(=O)N/C1=N\C(=O)Nc1cccc(Cl)c1`, the fold change is 1.1 (inactive) in assay [1] (setting [9]) and 0.699 in assay [1] (setting [10]). Moreover, the cell count worked out at 10900 in assay [1] (setting [11]) and 9930 in assay [1] (setting [12]). In addition, in assay [2], the z-score was 0.545 (inactive).

In the case of `O=C(O)CCC/C=C\C[C@@H]1[C@@H](/C=C/[C@H](O)C2Cc3ccccc3C2)[C@@H](F)C[C@@H]1O`, in assay [3], the period change is -0.195 h (inactive). Moreover, the inhibition in assay [4] was -2% (inactive). For the same molecule, in assay [5], the fluorescence ratio (interference) was 1 (inactive). The fold change was 0.962 (inactive) and 0.866 (inactive) in assay [1] (setting [9]); 1.71 and 1.08 in assay [1] (setting [10]). Moreover, the cell count is 9120 and 5490 in assay [1] (setting [11]); 9480 and 6340 in assay [1] (setting [12]). In addition, the z-score in assay [2] was 0.805 (inactive).

Regarding `C[N+]1(C)C[C@@H](O)C[C@H]1C(=O)[O-]`, the fluorescence slope change in assay [6] was 28.3% (inactive). For the same molecule, the survival in assay [7] is 7 (inactive). The parasite load remaining in assay [8] is 117% (inactive). The viability in assay [8] worked out at 106%. For the same molecule, the fold change in assay [1] (setting [9]) was 0.868 (inactive); in assay [1] (setting [10]) it was 1.07. The cell count in assay [1] (setting [11]) was 8350; in assay [1] (setting [12]) it was 9610.

For `N=C(N)c1ccc(OCCCCCOc2ccc(C(=N)N)cc2)cc1` (tested in a mixture with another compound), in assay [3], the period change is 0.16 h (inactive). For the same molecule, the inhibition in assay [4] is -1% (inactive). Further, the fluorescence ratio (interference) in assay [5] is 1 (inactive). Moreover, the values for the fold change in assay [1] (setting [9]) and in assay [1] (setting [10]) were 1.03 (inactive) and 0.748, respectively. The cell count in assay [1] (setting [11]) came to 3790; in assay [1] (setting [12]) it was 3670. In addition, in assay [2], the z-score was -1.29 (inactive).

Regarding `N=c1c[n+](N2CCOCC2)[n-]o1`, the period change in assay [3] is 0.03 h (inactive). In addition, the inhibition in assay [4] was -1% (inactive) and -5% (inactive). Further, in assay [5], the fluorescence ratio (interference) is 1 (inactive). The fold change in assay [1] (setting [9]) is 1 (inactive) and 0.984 (inactive); in assay [1] (setting [10]), 2.22 and 1.55. Further, the cell count is 10300 and 10500 in assay [1] (setting [11]); 10300 and 10700 in assay [1] (setting [12]). Besides, in assay [2], the z-score was -0.02 (inactive) and 0.005 (inactive).

Regarding `CNc1ncnc2c1ncn2[C@H]1C[C@H](OP(=O)(O)O)[C@@H](COP(=O)(O)O)O1`, in assay [3], the period change was -0.03 h (inactive). Moreover, the inhibition in assay [4] was -4% (inactive). For the same molecule, the fluorescence ratio (interference) in assay [5] is 1 (inactive). Besides, the fold change in assay [1] (setting [9]) was 1.08 (inactive); in assay [1] (setting [10]) it was 1.03. Further, the results for the cell count in assay [1] (setting [11]) and in assay [1] (setting [12]) were 10600 and 9840, respectively. Also, the z-score in assay [2] was 0.465 (inactive).
